Results: PubChem BioAssay (NCI)
This is part of a sample that, as a whole, favours compounds with a hit. Of some 83,000 tested, about 20% had one in any assay.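 Interpretation: 100, growth as untreated; towards 0, rising growth inhibition; 0, no net growth; 0 to -100, cell death. Compounds scoring below 10 were considered active.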 Unmarked numbers belong to inactive results. Calls of active or inactive are those of the source.

Assays:
Experiment in all cases: NCI-60 one-dose screen, 48 h (100 = growth as untreated, 0 = no growth, -100 = all killed)
Settings in all cases: 10 µM unless noted
RPMI-8226 leukemia = test system: RPMI-8226 leukemia
OVCAR-8 ovarian = test system: OVCAR-8 ovarian
OVCAR-5 ovarian = test system: OVCAR-5 ovarian
OVCAR-4 ovarian = test system: OVCAR-4 ovarian
SK-OV-3 ovarian = test system: SK-OV-3 ovarian
IGROV1 ovarian = test system: IGROV1 ovarian
OVCAR-3 ovarian = test system: OVCAR-3 ovarian
HS 578T breast = test system: HS 578T breast
NCI/ADR-RES ovarian = test system: NCI/ADR-RES ovarian

CCn1cc(Cc2cc(C(=O)Nc3cc4cc(OC)c(OC)cc4c(C)n3)ccc2Cl)cn1
growth (RPMI-8226 leukemia): 29.6% | growth (OVCAR-8 ovarian): 34.6% | growth (OVCAR-5 ovarian): 103% | growth (OVCAR-4 ovarian): 58.2% | growth (SK-OV-3 ovarian): 57.9% | growth (IGROV1 ovarian): 69.5% | growth (OVCAR-3 ovarian): 38% | growth (HS 578T breast): 49.5% | growth (NCI/ADR-RES ovarian): 22.5%

CNC(=O)c1cc(Oc2ccc3c(c2)sc2nc(-c4cc(C(F)(F)F)cc(C(F)(F)F)c4)cn23)ccn1
growth (RPMI-8226 leukemia): 50.1% | growth (OVCAR-8 ovarian): 36.1% | growth (OVCAR-5 ovarian): 91.4% | growth (OVCAR-4 ovarian): 24.8% | growth (IGROV1 ovarian): 74.1% | growth (OVCAR-3 ovarian): 68.3% | growth (HS 578T breast): 49.4% | growth (NCI/ADR-RES ovarian): 68.3%

O=C(Nc1ncc(Cc2ccccc2)s1)c1sc2ccccc2c1Cl
growth (RPMI-8226 leukemia): 28% | growth (OVCAR-8 ovarian): 27.8% | growth (OVCAR-5 ovarian): 41.8% | growth (OVCAR-4 ovarian): 68.1% | growth (SK-OV-3 ovarian): 28.8% | growth (IGROV1 ovarian): 33.1% | growth (OVCAR-3 ovarian): -30.6% (active) | growth (HS 578T breast): 13.5% | growth (NCI/ADR-RES ovarian): 16.1%

CCOc1ccc(/C=C/C(=O)c2cccc(OCCCOc3cccc(C(=O)/C=C/c4ccc(OCC)cc4)c3)c2)cc1
growth (RPMI-8226 leukemia): 93.6% | growth (OVCAR-8 ovarian): 85.9% | growth (OVCAR-5 ovarian): 107% | growth (OVCAR-4 ovarian): 69.1% | growth (SK-OV-3 ovarian): 103% | growth (IGROV1 ovarian): 78.7% | growth (OVCAR-3 ovarian): 85.5% | growth (HS 578T breast): 90.2% | growth (NCI/ADR-RES ovarian): 86.5%

COC1C(O)CC(OC2CC(OC3CC(O[C@@H]4C(=O)c5c(cc6cc(OC7CC(OC8CC(O)C(O)C(C)O8)C(O)C(C)O7)c(C)c(O)c6c5O)CC4[C@H](OC)C(=O)C(C)=O)OC(C)C3O)OC(C)C2O)OC1C (stereo not given in full)
growth (RPMI-8226 leukemia): 1.67% (active) | growth (OVCAR-8 ovarian): 4.01% (active) | growth (OVCAR-5 ovarian): 13.9% | growth (OVCAR-4 ovarian): 10.7% | growth (SK-OV-3 ovarian): 17.4% | growth (IGROV1 ovarian): 13.6% | growth (OVCAR-3 ovarian): 6.3% (active) | growth (HS 578T breast): 10.8% | growth (NCI/ADR-RES ovarian): 18.8%

Cc1cc(C(=O)CCCC(=O)c2cc(C)c(O)c(C)c2)cc(C)c1O
growth (RPMI-8226 leukemia): 94.2% | growth (OVCAR-8 ovarian): 104% | growth (OVCAR-5 ovarian): 95.8% | growth (OVCAR-4 ovarian): 93.1% | growth (SK-OV-3 ovarian): 98% | growth (IGROV1 ovarian): 95.9% | growth (OVCAR-3 ovarian): 105% | growth (HS 578T breast): 98.8% | growth (NCI/ADR-RES ovarian): 98%

CCN(CC)CCOc1ccc(C(=O)/C=C\c2ccc(Cl)cc2Cl)cc1
growth (RPMI-8226 leukemia): -23.9% (active) | growth (OVCAR-8 ovarian): 53.3% | growth (OVCAR-5 ovarian): 68% | growth (OVCAR-4 ovarian): 52.6% | growth (SK-OV-3 ovarian): 43.2% | growth (IGROV1 ovarian): 32.2% | growth (OVCAR-3 ovarian): 9.56% (active) | growth (HS 578T breast): 66.2% | growth (NCI/ADR-RES ovarian): 49.9%

COc1ccc(C=Nc2c(C(=O)Nc3cccc(Cl)c3C)sc3nc(C)c(C(=O)/C=C/c4ccc(OC)cc4)cc23)cc1
growth (RPMI-8226 leukemia): 14.9% | growth (OVCAR-8 ovarian): 21% | growth (OVCAR-5 ovarian): 31.3% | growth (OVCAR-4 ovarian): 58.2% | growth (SK-OV-3 ovarian): 40.9% | growth (IGROV1 ovarian): 38.3% | growth (OVCAR-3 ovarian): 4.94% (active) | growth (HS 578T breast): -1.89% (active) | growth (NCI/ADR-RES ovarian): 10.9%

Cc1ccc(S(=O)(=O)OC[C@]23CCC(C)(C)C[C@H]2C2=CC[C@@H]4[C@@]5(C)CCCNC(C)(C)[C@@H]5CC[C@@]4(C)[C@]2(C)CC3)cc1
growth (RPMI-8226 leukemia): 26.8% | growth (OVCAR-8 ovarian): -13.7% (active) | growth (OVCAR-5 ovarian): 84.7% | growth (OVCAR-4 ovarian): 23.3% | growth (SK-OV-3 ovarian): 103% | growth (IGROV1 ovarian): 16.9% | growth (OVCAR-3 ovarian): 76.5% | growth (HS 578T breast): 85.3% | growth (NCI/ADR-RES ovarian): 52.3%

CN(C)CCCn1c2c(c3cnccc3c1=O)C(=O)c1ccccc1-2
growth (RPMI-8226 leukemia): -13.6% (active) | growth (OVCAR-8 ovarian): -11.3% (active) | growth (OVCAR-5 ovarian): 0.0676% (active) | growth (OVCAR-4 ovarian): -9.31% (active) | growth (SK-OV-3 ovarian): 21.5% | growth (IGROV1 ovarian): 3.55% (active) | growth (OVCAR-3 ovarian): -11.8% (active) | growth (HS 578T breast): 20.3% | growth (NCI/ADR-RES ovarian): -17.7% (active)

Cc1ccc(O)c(NC(=O)c2cccc(Nc3ccnc(C(F)(F)F)c3)c2)c1
growth (RPMI-8226 leukemia): -1.23% (active) | growth (OVCAR-8 ovarian): 73.2% | growth (OVCAR-5 ovarian): 87.1% | growth (OVCAR-4 ovarian): 45.3% | growth (SK-OV-3 ovarian): 72.9% | growth (IGROV1 ovarian): 79.1% | growth (OVCAR-3 ovarian): 93.2% | growth (HS 578T breast): 93% | growth (NCI/ADR-RES ovarian): 40.2%

O=C(O)CC(C(=O)O)/C(=C\c1ccccc1)c1ccccc1 (stereo not given)
growth (RPMI-8226 leukemia): 102% | growth (OVCAR-8 ovarian): 100% | growth (OVCAR-5 ovarian): 104% | growth (OVCAR-4 ovarian): 107% | growth (SK-OV-3 ovarian): 97.4% | growth (IGROV1 ovarian): 120% | growth (OVCAR-3 ovarian): 113% | growth (HS 578T breast): 105% | growth (NCI/ADR-RES ovarian): 110%

Nc1cc(-c2ccc(Cl)cc2)nn1-c1nnc(/C=C/c2ccco2)c(=O)[nH]1
growth (RPMI-8226 leukemia): 43.3% | growth (OVCAR-8 ovarian): 24.8% | growth (OVCAR-5 ovarian): 60.9% | growth (OVCAR-4 ovarian): 29.1% | growth (SK-OV-3 ovarian): 60.7% | growth (IGROV1 ovarian): 35% | growth (OVCAR-3 ovarian): 37.9% | growth (HS 578T breast): 74.1% | growth (NCI/ADR-RES ovarian): 5.73% (active)

O=S(O)c1cc(Cl)cc(Cl)c1OCc1ccccc1
growth (RPMI-8226 leukemia): 93.1% | growth (OVCAR-8 ovarian): 97.6% | growth (OVCAR-5 ovarian): 99% | growth (OVCAR-4 ovarian): 113% | growth (SK-OV-3 ovarian): 102% | growth (IGROV1 ovarian): 109% | growth (OVCAR-3 ovarian): 107% | growth (HS 578T breast): 95.4% | growth (NCI/ADR-RES ovarian): 103%
